# Data published in the supplement of paper PMC10849652.
# Targets with a hit are over-represented here; the source holds about 7,900 in all. About 0.6% of all pairs of compound and target were hits. Unmarked numbers belong to inactive results.
# Experiments:
# Experiment in all cases: log2 fold change, soluble protein after heating vs DMSO (PISA); higher = thermal stabilisation; K562 cells, 10 uM, 30 min; active = over 0.2 and 3.5 SD of the protein, either way, in both replicates (recomputed)
# [1] = compound: C1=CC=C(C=C1)[C@H](COC2=CC3=C(C=C2)NC(=O)N3)NC(=O)C4=CC=CN(C4=O)CC5=CC(=C(C=C5)F)F
# Method in brief: (§1)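 For each measurement, 10 μM compound was applied for 30 min to K562 cells at 2×10^6 cells/mL. Aliquots were heated for 3 min across 48°C-58°C, pooled, and extracted in PBS with 0.5% NP-40 at 4°C; the supernatant after 21,000xg for 90 min was soluble protein. This was quantified by TMTpro 16plex LC-MS/MS with channel sums equalised, and thermal stability was reported relative to control samples from duplicates, on a log2 fold-change scale.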
# [2] = compound: CC1=C(SC2=C1C(=N[C@H](C3=NN=C(N32)C)CC(=O)N)C4=CC=C(C=C4)Cl)C
# Method in brief: as §1
# [3] = compound: CC1=C2C(=CC=C1)N=C(N(C2=O)C3=CC=CC=C3C)CN4C=NC5=C(N=CN=C54)N
# Method in brief: as §1
# [4] = compound: Cc1sc2c(c1C)C(c1ccc(Cl)cc1)=N[C@@H](CC(=O)OC(C)(C)C)c1nnc(C)n1-2
# Method in brief: as §1
# [5] = compound: c1ccc([C@@H]2C[C@H]2NC2CCNCC2)cc1
# Method in brief: as §1
# UniProt P10620, sequence (P10620 whole entry, looked up): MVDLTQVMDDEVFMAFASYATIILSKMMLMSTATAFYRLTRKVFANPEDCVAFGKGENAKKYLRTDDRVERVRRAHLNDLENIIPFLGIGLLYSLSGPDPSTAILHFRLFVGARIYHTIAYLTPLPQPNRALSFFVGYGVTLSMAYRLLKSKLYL
# UniProt Q9Y2U8, sequence (Q9Y2U8 whole entry, looked up): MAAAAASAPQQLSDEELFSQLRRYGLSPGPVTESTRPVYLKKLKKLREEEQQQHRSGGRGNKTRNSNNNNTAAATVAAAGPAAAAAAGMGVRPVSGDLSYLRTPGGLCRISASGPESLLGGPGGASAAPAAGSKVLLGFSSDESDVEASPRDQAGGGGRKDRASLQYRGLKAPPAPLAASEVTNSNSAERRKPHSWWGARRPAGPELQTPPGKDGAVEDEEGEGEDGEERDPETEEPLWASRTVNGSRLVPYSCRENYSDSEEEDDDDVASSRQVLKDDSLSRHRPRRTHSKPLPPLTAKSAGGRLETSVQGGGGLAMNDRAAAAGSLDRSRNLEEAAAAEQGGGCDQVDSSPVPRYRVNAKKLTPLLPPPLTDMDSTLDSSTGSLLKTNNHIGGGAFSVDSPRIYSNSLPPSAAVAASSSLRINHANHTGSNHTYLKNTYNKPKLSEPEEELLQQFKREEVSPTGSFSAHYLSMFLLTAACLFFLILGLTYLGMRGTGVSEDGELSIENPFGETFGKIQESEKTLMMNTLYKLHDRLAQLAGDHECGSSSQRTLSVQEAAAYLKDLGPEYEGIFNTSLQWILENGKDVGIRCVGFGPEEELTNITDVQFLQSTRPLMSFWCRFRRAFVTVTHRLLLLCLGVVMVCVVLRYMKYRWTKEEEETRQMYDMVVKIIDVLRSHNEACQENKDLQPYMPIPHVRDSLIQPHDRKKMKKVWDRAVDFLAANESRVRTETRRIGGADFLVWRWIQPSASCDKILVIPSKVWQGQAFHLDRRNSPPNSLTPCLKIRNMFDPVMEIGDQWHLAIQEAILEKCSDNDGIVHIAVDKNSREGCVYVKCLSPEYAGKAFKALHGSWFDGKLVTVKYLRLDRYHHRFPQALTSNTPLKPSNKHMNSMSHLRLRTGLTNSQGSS
# UniProt O43934, sequence (O43934 whole entry, looked up): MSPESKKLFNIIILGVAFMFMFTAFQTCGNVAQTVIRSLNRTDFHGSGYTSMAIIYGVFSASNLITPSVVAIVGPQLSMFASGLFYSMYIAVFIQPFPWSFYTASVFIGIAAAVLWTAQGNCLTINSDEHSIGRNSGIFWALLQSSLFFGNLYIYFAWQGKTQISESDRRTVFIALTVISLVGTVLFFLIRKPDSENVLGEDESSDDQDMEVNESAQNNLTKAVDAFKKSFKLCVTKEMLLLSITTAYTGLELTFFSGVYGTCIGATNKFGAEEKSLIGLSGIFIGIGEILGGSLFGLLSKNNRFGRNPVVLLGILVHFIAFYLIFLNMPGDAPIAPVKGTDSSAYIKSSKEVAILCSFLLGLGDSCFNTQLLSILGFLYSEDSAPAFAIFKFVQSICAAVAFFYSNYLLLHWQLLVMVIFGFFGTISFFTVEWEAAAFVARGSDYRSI
# UniProt Q07820, sequence (Q07820 whole entry, looked up): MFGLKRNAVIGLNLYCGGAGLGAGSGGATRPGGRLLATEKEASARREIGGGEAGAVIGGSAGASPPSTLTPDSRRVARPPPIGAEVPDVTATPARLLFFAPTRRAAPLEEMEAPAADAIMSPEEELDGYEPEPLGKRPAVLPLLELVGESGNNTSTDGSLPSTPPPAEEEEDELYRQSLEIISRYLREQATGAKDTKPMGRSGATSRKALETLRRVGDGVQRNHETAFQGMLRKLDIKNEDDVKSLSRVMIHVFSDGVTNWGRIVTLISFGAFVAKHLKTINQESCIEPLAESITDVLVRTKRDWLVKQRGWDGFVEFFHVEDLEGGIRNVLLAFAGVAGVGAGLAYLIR
# UniProt Q9P244, sequence (Q9P244 whole entry, looked up): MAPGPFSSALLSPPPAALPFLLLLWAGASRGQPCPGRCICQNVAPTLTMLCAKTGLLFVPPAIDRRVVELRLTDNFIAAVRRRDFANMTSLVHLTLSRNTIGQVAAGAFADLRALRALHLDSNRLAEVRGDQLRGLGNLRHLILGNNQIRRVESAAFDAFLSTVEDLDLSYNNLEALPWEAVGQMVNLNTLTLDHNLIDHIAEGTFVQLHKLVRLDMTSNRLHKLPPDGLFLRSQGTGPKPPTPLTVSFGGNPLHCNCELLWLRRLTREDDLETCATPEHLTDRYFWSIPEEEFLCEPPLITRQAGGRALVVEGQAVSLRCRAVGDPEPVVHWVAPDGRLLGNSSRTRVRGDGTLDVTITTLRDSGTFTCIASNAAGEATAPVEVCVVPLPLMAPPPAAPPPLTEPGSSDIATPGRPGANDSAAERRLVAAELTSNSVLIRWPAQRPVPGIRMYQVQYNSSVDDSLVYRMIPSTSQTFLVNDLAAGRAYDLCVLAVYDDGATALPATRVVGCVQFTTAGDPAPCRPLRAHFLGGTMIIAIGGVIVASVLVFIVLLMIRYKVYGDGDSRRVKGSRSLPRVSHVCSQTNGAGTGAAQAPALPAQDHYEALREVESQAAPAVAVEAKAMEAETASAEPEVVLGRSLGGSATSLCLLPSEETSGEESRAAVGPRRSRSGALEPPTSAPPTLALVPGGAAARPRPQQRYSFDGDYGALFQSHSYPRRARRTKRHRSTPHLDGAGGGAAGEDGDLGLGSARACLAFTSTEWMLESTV
# UniProt Q71SY5, sequence (Q71SY5 whole entry, looked up): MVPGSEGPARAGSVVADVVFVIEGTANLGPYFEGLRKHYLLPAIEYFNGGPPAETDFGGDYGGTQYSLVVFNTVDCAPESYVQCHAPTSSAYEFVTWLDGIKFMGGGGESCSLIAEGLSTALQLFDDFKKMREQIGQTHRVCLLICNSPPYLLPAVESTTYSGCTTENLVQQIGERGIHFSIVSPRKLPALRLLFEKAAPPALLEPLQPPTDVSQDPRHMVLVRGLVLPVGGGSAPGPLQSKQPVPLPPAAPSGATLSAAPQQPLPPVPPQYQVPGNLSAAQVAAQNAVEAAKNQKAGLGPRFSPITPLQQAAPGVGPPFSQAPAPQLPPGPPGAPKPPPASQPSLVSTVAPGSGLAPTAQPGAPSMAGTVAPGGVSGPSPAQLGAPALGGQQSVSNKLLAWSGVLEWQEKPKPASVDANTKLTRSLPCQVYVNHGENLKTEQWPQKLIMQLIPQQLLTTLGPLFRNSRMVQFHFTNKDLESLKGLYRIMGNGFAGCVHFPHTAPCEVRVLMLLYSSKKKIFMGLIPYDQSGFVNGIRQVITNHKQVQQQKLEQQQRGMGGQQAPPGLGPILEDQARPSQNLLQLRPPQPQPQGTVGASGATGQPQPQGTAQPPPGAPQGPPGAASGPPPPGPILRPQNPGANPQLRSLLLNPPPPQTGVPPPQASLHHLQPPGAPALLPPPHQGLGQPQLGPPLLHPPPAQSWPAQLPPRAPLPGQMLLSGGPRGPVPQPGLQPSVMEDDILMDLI
# UniProt P33947, sequence (P33947 whole entry, looked up): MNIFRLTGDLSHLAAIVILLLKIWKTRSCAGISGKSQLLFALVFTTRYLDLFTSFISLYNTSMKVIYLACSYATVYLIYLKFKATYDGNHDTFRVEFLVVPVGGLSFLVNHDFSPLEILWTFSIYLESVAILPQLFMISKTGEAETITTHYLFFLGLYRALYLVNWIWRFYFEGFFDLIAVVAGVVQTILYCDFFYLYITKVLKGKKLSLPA
# UniProt Q6UWB1, sequence (Q6UWB1 whole entry, looked up): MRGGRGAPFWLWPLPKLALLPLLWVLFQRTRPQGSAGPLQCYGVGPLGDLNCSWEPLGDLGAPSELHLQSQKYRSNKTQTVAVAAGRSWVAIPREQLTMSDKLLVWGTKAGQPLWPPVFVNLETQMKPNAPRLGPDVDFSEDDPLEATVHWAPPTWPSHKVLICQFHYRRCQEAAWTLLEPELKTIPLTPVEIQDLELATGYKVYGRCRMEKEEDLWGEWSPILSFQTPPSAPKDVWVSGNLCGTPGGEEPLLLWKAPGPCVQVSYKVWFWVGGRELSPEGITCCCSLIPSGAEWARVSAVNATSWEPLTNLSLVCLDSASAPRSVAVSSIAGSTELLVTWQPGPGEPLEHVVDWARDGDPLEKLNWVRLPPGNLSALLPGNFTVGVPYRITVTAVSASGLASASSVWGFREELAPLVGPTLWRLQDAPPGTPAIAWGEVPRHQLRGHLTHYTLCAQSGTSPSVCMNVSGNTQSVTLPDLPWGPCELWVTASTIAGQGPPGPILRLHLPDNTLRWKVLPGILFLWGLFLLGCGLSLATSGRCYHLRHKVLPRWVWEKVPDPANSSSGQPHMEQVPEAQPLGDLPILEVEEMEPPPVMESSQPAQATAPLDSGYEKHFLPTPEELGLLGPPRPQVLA
# UniProt Q9HCC0, sequence (Q9HCC0 whole entry, looked up): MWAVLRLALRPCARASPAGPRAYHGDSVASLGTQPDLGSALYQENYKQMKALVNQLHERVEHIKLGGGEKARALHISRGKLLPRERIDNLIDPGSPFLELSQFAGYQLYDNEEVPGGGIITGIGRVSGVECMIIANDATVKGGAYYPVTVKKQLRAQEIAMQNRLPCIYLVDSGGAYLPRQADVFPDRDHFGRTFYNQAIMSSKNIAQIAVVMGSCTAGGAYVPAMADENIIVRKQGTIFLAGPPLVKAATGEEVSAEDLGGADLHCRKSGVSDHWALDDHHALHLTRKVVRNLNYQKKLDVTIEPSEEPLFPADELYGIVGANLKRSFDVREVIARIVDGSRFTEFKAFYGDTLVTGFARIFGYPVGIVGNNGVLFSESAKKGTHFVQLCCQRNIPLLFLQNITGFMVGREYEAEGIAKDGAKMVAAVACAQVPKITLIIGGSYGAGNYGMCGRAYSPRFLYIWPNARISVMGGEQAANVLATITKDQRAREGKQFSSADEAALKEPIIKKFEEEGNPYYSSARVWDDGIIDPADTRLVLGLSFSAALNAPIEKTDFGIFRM
Target,log2 fold change [1],log2 fold change [2],log2 fold change [3],log2 fold change [4],log2 fold change [5]
MICU1 isoform 3 (UniProt Q9BPX6),0.005,-0.033,-0.06,0.02,-0.036
MAP1LC3B2 (UniProt A6NCE7),0.015,0.113,0.021,-0.015,-0.073
MED25 isoform 3 (UniProt Q71SY5),-0.12,0.06,-0.14,-0.128,-0.257
LOX (UniProt P28300),-0.113,–,–,–,–
MCCC2 (UniProt Q9HCC0),0.029,0.038,-0.027,-0.022,0.026
ILKAP (UniProt Q9H0C8),-0.071,0.076,0.135,-0.045,-0.046
KDM1A isoform 2 (UniProt O60341),-0.05,0,0.087,-0.019,1.73 (active)
LRFN1 (UniProt Q9P244),-0.069,0.183,0.042,-0.02,-0.411
MAP4 (UniProt P27816),0.028,-0.017,-0.058,0.003,0.037
MARCHF3 (UniProt Q86UD3),-0.096,–,–,–,–
LDLRAP1 (UniProt Q5SW96),0.055,–,–,–,–
KIFBP (UniProt Q96EK5),-0.075,0.025,0.06,-0.058,0.005
LMBRD1 (UniProt Q9NUN5),0.013,0.099,0.143,-0.178,0.039
MAP4 isoform 5 (UniProt P27816),0.077,–,–,–,–
MFN1 (UniProt Q8IWA4),0.058,0.042,0.05,0.07,-0.01
IL27RA (UniProt Q6UWB1),0.021,0.144,0.002,0.097,0.096
LEMD3 (UniProt Q9Y2U8),0.067,0.034,0.119,-0.031,-0.01
MCL1 (UniProt Q07820),-0.013,0.125,0.135,0.057,0.073
MFSD11 (UniProt O43934),0.04,0.11,0.104,-0.03,-0.049
MGST1 (UniProt P10620),-0.061,0.032,-0.11,0.05,0.008
JMJD6 isoform 3 (UniProt Q6NYC1),-0.004,0.046,0.055,0.006,0.097
MARK3 (UniProt P27448),-0.042,0.039,0.104,0.121,0.004
ILVBL (UniProt A1L0T0),-0.016,0.371 (active),0.075,-0.067,-0.127
KDELR2 (UniProt P33947),-0.038,-0.015,0.076,-0.137,0.115
MIA2 (UniProt Q96PC5),-0.036,0.041,0.02,0.029,0.027
LAPTM4B (UniProt Q86VI4),-0.12,–,–,–,–
IPP (UniProt Q9Y573),0.065,–,–,–,–
KHDC4 (UniProt Q7Z7F0),-0.063,0.129,0.007,-0.061,-0.064
